# Source: PubChem BioAssay AID1851 (National Center for Advancing Translational Sciences (NCATS), 2009)
# The campaign covered roughly 16,000 compounds. About 4,000 (25%) were called active. Inconclusive results (about 26%) are left out. Only a sample is shown. Unmarked numbers belong to inactive results. Calls come from the whole dose curve; as a rule, active = well fitted curve in the direction sought with a large enough effect; inconclusive = small, poorly fitted or top-dose-only effect, or effect the other way; inactive = no such curve, though single readings can be large or run the other way.
# Target: Cytochrome P450 2C9 (Homo sapiens) (UniProt P11712)
# Sequence (P11712 whole entry, looked up): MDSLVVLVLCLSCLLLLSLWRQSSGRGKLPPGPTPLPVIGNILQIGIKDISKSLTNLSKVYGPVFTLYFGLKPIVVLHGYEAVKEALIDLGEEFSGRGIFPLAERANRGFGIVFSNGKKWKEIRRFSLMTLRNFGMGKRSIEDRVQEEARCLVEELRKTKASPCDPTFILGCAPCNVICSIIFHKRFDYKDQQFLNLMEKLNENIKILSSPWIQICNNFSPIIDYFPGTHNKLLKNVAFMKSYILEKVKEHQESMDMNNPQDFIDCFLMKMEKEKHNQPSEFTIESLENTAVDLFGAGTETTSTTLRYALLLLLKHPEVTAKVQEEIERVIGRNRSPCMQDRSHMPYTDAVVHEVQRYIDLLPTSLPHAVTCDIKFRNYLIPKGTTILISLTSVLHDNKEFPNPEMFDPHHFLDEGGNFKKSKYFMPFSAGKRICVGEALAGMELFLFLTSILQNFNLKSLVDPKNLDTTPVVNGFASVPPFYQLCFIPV
# Test: Cytochrome panel assay with activity outcomes
# Conditions: recombinant CYP, pro-luciferin dealkylation, luminescence, p450-cyp2c9; series mostly up to 57.1 µM; activity, negative = inhibition: at the top concentration
# % is set by controls: 0 for no effect and ±100 for the full control effect.
Compound,"activity, negative = inhibition",AC50
CCN(CC)c1ncnc2c1sc1nc(C)cc(C)c12,–,17.8 µM (active)
Nc1c(OCC(=O)O)ccc2cc(S(=O)(=O)O)ccc12,-7.12% [at 11.4 µM],–
FC(F)(F)c1nc2ccccc2nc1N/N=C/c1ccc(Cl)cc1,-20.4%,–
CCOC(=O)N/N=C1/C[C@@H](O)[C@@H](O)[C@@H]2[C@@H]3C(=O)N(C(C)(C)C)C(=O)[C@H]3CC[C@H]12,-0.388% [at 11.4 µM],–
C#C[C@]1(O)CC[C@@H]2[C@H]3CCC4=CCCC[C@@H]4[C@@H]3CC[C@@]21C,–,10 µM (active)
COC(=O)C1=C(C)N=C2SC(C)C(=O)N2C1/C=C/c1ccccc1 (centres undefined),–,4.47 µM (active)
Cc1cc(C)c2c(SCc3ccc(Cl)cc3Cl)nc(N)nc2n1,-3.34% [at 11.4 µM],–
CCN(CC)S(=O)(=O)c1ccc(C(=O)NC2=C(C(=O)OC)SCC2)cc1,–,2 µM (active)
CCOC(=O)c1c(N2C(=O)Nc3cc(Cl)c(Cl)cc3N2O)sc2c1CCCCC2,–,3.55 µM (active)
COc1cccc(-c2[nH]nc3c2C(c2ccsc2)C(C#N)=C(N)O3)c1 (centres undefined),–,2.51 µM (active)
C[C@@H]1O[C@@H](n2cc(F)c(=O)[nH]c2=O)[C@H](O)[C@@H]1O,–,inactive
Clc1ccccc1-c1nccc(NCCN2CCOCC2)n1,29.8% [at 2.29 µM],–
Cc1c(NC(C)C)c(=O)n(-c2ccccc2)n1C,-9.77% [at 25.6 µM],–
NC(N)=Nc1ccc(Cl)cc1,27%,–
Cc1cccc(CNc2ccnc(-c3ccc(C(=O)N(C)C)cc3)n2)c1,-11.3% [at 2.29 µM],–
COC(=O)N1CCC2(CCN(C(=O)Nc3ccccc3)CC2)CC1,-6.23%,–
Cc1cc(Cl)ccc1OC(C)C(=O)Nc1ccc(S(=O)(=O)Nc2cnc3ccccc3n2)cc1 (centres undefined),–,0.631 µM (active)
Cc1cc(C)c(Cn2cnc(-c3ccc([N+](=O)[O-])cc3)c2)c(C)c1,–,12.6 µM (active)
CCOC(=O)C1(S(=O)(=O)c2ccc(Cl)cc2)CCN(Cc2ccc(Cl)cc2)CC1,–,3.55 µM (active)
Oc1ccc(CNCc2ccccc2)c2cccnc12,-9.84% [at 11.4 µM],–
Clc1ccccc1C(Nc1cnccn1)Nc1cnccn1,1.92% [at 11.4 µM],–
CN1CCN(S(=O)(=O)c2ccc3[nH]cc(C(=O)O)c(=O)c3c2)CC1,-21.4%,–

Compound,"activity, negative = inhibition",AC50
COc1ccc2c(Cl)c(-c3nnco3)sc2c1,-29%,–
COc1ccc(N2C(=O)NC(NC(=O)c3ccncc3)(C(F)(F)F)C2=O)cc1 (centres undefined),–,6.31 µM (active)
Cc1nn(C(C)(C)C)c(OC(=O)c2ccco2)c1Sc1ccccc1,–,10 µM (active)
COC(=O)c1c(-c2cc(OC)c(OC)c(OC)c2)c2ccc(OCc3ccccn3)cc2c(=O)n1-c1ccc(N)cc1,–,3.98 µM (active)
Cn1cccc1C(=O)N1CCC2(CC1)CCN(c1ccc(-c3ccccc3)cc1)CC2,-18.2%,–
COc1ccc(C(=O)N/N=C(\C)Cn2nc([N+](=O)[O-])cc2C)cc1,-17.7%,–
Cc1ccccc1CSc1nnc(-c2cccs2)n1Cc1ccco1,–,11.2 µM (active)
CCOc1ccc(CNC(=O)C2CC(=O)N(C3CCCC3)C2)cc1OC (centres undefined),2.04%,–
C[C@@H](CCCCC(=O)Nc1ccc(C(F)(F)F)cc1)NCCc1cnc[nH]1,–,7.94 µM (active)
CC1(C)OC[C@@H]2O[C@H](n3cnc4c(N)nc(Cl)nc43)[C@@H](OS(C)(=O)=O)[C@@H]2O1,2.13% [at 11.4 µM],–
C=CC[C@@H]1C=C[C@@H](O/N=C\C[C@@H]2C=C[C@H](OC(C)=O)[C@H](COC(C)=O)O2)[C@@H](CO)O1,-4.4% [at 11.4 µM],–
CCSc1nnc(NC(=O)Cc2ccccc2OC)s1,-20.3%,–
CS(=O)(=O)Nc1cccc(-c2ccc3ncnc(NC4CC4)c3c2)c1,-17.7% [at 2.29 µM],–
O=C(O)C1CCN(c2ncccn2)CC1,–,inactive
Cc1ccc(-c2nc3ncccn3c2NC(=O)C2CC2)cc1,6.9%,–
O=C(O)[C@H](Cc1ccc(O)c([N+](=O)[O-])c1)N1C(=O)c2ccccc2C1=O,0.788% [at 11.4 µM],–
COc1cccc(Nc2ncc3nc(-c4cccs4)c(=O)n(CCC#N)c3n2)c1,-7.12%,–
CN(C)C(=O)c1ccc(-c2ccc3ncnc(NCc4ccccc4)c3c2)cc1,13.4% [at 2.29 µM],–
COCC(=O)N1CCC2(CCCN(C(=O)Nc3ccccc3)C2)CC1,0.7%,–
O=C(Cc1cccc2ccccc12)N/N=C/c1ccc(Sc2nc3ccccc3s2)o1,–,0.282 µM (active)
CCNc1nc(NCC)nc(ON=C(C)C)n1,-8.7%,–
COc1cc(C(=O)N2CCN(C(=O)c3ccccc3)CC2)cc(OC)c1OC,-11%,–
